These results are taken from PubChem BioAssay (NCI).

Some test systems named below: SK-MEL-2 melanoma; EKVX NSCLC; SN12C renal; UO-31 renal; TK-10 renal; ACHN renal; CAKI-1 renal; A498 renal; CCRF-CEM leukemia; MOLT-4 leukemia; SR leukemia; RPMI-8226 leukemia; OVCAR-8 ovarian; OVCAR-5 ovarian; OVCAR-4 ovarian; SK-OV-3 ovarian; IGROV1 ovarian; OVCAR-3 ovarian; HS 578T breast; NCI/ADR-RES ovarian.
Common to all, as to assay: NCI-60 one-dose screen, 48 h (100 = growth as untreated, 0 = no growth, -100 = all killed)
Common to all, as to conditions: 10 µM unless noted

The structures appear in SMILES notation. This is part of a sample that, as a whole, favours compounds with a hit. Of some 83,000 tested, about 20% had one in any assay.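 The endpoint reported here, percent growth, reads 100 for growth as untreated, 0 for no net growth and -100 for all cells dead.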 Unmarked numbers belong to inactive results. The source made the active and inactive calls. The calls were made as follows: active = growth percent below 10; inactive = the rest.

Turning to `CCOC(=O)c1c2c(n3ccc(NC(=O)CCN4CCCC4)cc13)C(=O)c1ncccc1C2=O`, the growth in the assay with SK-MEL-2 melanoma is 93.9%; in the assay on EKVX NSCLC, -49.2% (active); in the assay on SN12C renal it was -63.5% (active); with UO-31 renal, 16.9%; in the assay on TK-10 renal, -92.2% (active); in the assay with ACHN renal, 13.6%. In addition, the growth was 9.9% (active) in the assay with CAKI-1 renal; 46.3% in the assay with A498 renal; -36.4% (active) with CCRF-CEM leukemia; -23% (active) in the assay on MOLT-4 leukemia; -20.2% (active) in the assay with SR leukemia; -31.8% (active) in the assay on RPMI-8226 leukemia. Further, the growth with OVCAR-8 ovarian is -33.3% (active); in the assay on OVCAR-5 ovarian it was -67.4% (active); with OVCAR-4 ovarian, -68.1% (active); with SK-OV-3 ovarian it was 74.4%; in the assay with IGROV1 ovarian, -71.1% (active); in the assay on OVCAR-3 ovarian, -85.9% (active). Further, the growth in the assay with HS 578T breast was -43.9% (active); with NCI/ADR-RES ovarian, 27.3%.

Take `Oc1ccc(Cc2ccc(O)c3ncccc23)c2cccnc12`: the growth was -17.9% (active) with SK-MEL-2 melanoma; 8.21% (active) in the assay on EKVX NSCLC; 8.11% (active) in the assay with SN12C renal; 1.7% (active) with UO-31 renal; -9.53% (active) in the assay on TK-10 renal; -4.29% (active) with ACHN renal. Besides, the growth with CAKI-1 renal is 16.2%; in the assay on A498 renal it was 5.58% (active); in the assay with CCRF-CEM leukemia, 17.4%; in the assay with MOLT-4 leukemia, 11.8%; in the assay with SR leukemia it was 9.74% (active); in the assay on RPMI-8226 leukemia it was 8.21% (active). The growth is 12.6% with OVCAR-8 ovarian; 21.6% in the assay on OVCAR-5 ovarian; 14.2% in the assay on OVCAR-4 ovarian; -17.2% (active) in the assay with SK-OV-3 ovarian; 7.8% (active) in the assay with IGROV1 ovarian; 14.1% with OVCAR-3 ovarian. The growth in the assay with HS 578T breast was 36.6%; in the assay with NCI/ADR-RES ovarian, 20.2%.

As for `CCCn1cnc2c(c1=N)C(c1ccc(Cl)cc1)c1sc3c(F)cccc3c1O2` (stereo not given), the growth was 103% in the assay with SK-MEL-2 melanoma; 80% with EKVX NSCLC; 69.3% in the assay with SN12C renal; 50.5% in the assay on UO-31 renal; 102% in the assay with TK-10 renal; 84.1% in the assay with ACHN renal. Moreover, the growth with CAKI-1 renal was 70.6%; in the assay with A498 renal, 94.7%; in the assay on CCRF-CEM leukemia, 64.4%; in the assay with MOLT-4 leukemia, 56.7%; in the assay on SR leukemia, 24.7%; with RPMI-8226 leukemia, 29.6%. In addition, the growth in the assay on OVCAR-8 ovarian is 86.4%; in the assay on OVCAR-5 ovarian it was 81.6%; in the assay with OVCAR-4 ovarian, 66.2%; in the assay on SK-OV-3 ovarian it was 102%; in the assay with IGROV1 ovarian, 59.5%; in the assay on OVCAR-3 ovarian, 81.4%. Also, the growth was 91.2% in the assay on HS 578T breast and 80.7% in the assay with NCI/ADR-RES ovarian.

`C=C(c1ccc(OC)c(/C=C/C(=O)c2cc(OC)c(OC)c(OC)c2)c1)c1cc(OC)c(OC)c(OC)c1`: the growth in the assay on SK-MEL-2 melanoma is 3.16% (active); with EKVX NSCLC, 15%; with SN12C renal, -13.9% (active); in the assay with UO-31 renal, -85.6% (active); in the assay on TK-10 renal it was 24.3%; in the assay with ACHN renal it was -79.9% (active). Also, the growth was 24.6% in the assay on CAKI-1 renal; -23.5% (active) with A498 renal; 17.9% with CCRF-CEM leukemia; 12% with MOLT-4 leukemia; 9.47% (active) in the assay with SR leukemia; 10.1% in the assay on RPMI-8226 leukemia. Besides, the growth with OVCAR-8 ovarian is 6.59% (active); in the assay with OVCAR-5 ovarian, -51.3% (active); with OVCAR-4 ovarian, 40%; in the assay on SK-OV-3 ovarian, 38.6%; in the assay on IGROV1 ovarian, 15.2%; with OVCAR-3 ovarian, -39.8% (active). In addition, the growth in the assay with HS 578T breast is 96.5%; in the assay with NCI/ADR-RES ovarian, -7.33% (active).

On to `O=C(CSc1nnc(-c2ccc(Cl)c(Cl)c2)n1-c1ccccc1)Nc1ccc(C(=O)/C=C/c2ccc(Cl)cc2)cc1`, for which the growth in the assay with SK-MEL-2 melanoma is 78.6%; in the assay on EKVX NSCLC, 88.3%; in the assay on SN12C renal, 89.4%; with UO-31 renal, 66.2%; with TK-10 renal, 93.3%; in the assay on ACHN renal, 98%. For the same compound, the growth in the assay on CAKI-1 renal is 74.2%; in the assay on A498 renal, 82.5%; in the assay on CCRF-CEM leukemia, 83.7%; in the assay on MOLT-4 leukemia it was 80.5%; with SR leukemia, 76.6%; in the assay on RPMI-8226 leukemia it was -11.4% (active). For the same compound, the growth in the assay with OVCAR-8 ovarian is 87.9%; in the assay on OVCAR-5 ovarian it was 96.8%; in the assay with OVCAR-4 ovarian, 94.4%; in the assay with SK-OV-3 ovarian it was 87.9%; with IGROV1 ovarian it was 89.2%; in the assay with OVCAR-3 ovarian, 95.5%. In addition, the values for the growth with HS 578T breast and with NCI/ADR-RES ovarian were 90.7% and 95.3%, respectively.

For `c1ccc(Cn2cc3c(c2)-c2nc(Nc4ccccc4)ncc2CC3)cc1`, the growth is 92.6% [100 µM] in the assay with SK-MEL-2 melanoma; 72.1% [100 µM] with EKVX NSCLC; 87.8% [100 µM] with SN12C renal; 93% [100 µM] in the assay on UO-31 renal; 72.8% [100 µM] in the assay with TK-10 renal; 81.8% [100 µM] with ACHN renal. Further, the growth with CAKI-1 renal is 59.2% [100 µM]; in the assay with A498 renal it was 105% [100 µM]; in the assay on CCRF-CEM leukemia it was 2.85% [100 µM] (active); with MOLT-4 leukemia, 107% [100 µM]; in the assay with SR leukemia, 114% [100 µM]; in the assay on RPMI-8226 leukemia it was 88.2% [100 µM]. In addition, the growth with OVCAR-8 ovarian is 67.5% [100 µM]; in the assay with OVCAR-5 ovarian, 82.8% [100 µM]; in the assay with OVCAR-4 ovarian it was 63.3% [100 µM]; in the assay with SK-OV-3 ovarian, 63.1% [100 µM]; in the assay with IGROV1 ovarian, 62.9% [100 µM]; with OVCAR-3 ovarian, 85.9% [100 µM]. The results for the growth in the assay with HS 578T breast and with NCI/ADR-RES ovarian were 68.9% [100 µM] and 83.9% [100 µM], respectively.

Take `N=C(N)c1ccc(-c2ccc(-c3ccccc3)s2)nc1`: the growth with SK-MEL-2 melanoma is 104%; in the assay with EKVX NSCLC, 88.8%; with SN12C renal, 82.4%; in the assay on UO-31 renal it was 79.9%; with TK-10 renal, 106%; in the assay with ACHN renal, 91.5%. Also, the growth with CAKI-1 renal is 73.6%; in the assay on A498 renal it was 88.3%; in the assay with CCRF-CEM leukemia, 68.9%; with MOLT-4 leukemia it was 57.3%; in the assay with SR leukemia, 12.5%; with RPMI-8226 leukemia, 48%. For the same compound, the growth in the assay with OVCAR-8 ovarian was 91.9%; in the assay on OVCAR-5 ovarian, 92.9%; in the assay on OVCAR-4 ovarian it was 107%; in the assay on SK-OV-3 ovarian it was 88.6%; in the assay on IGROV1 ovarian, 82.3%; in the assay with OVCAR-3 ovarian, 95%. The growth was 85% in the assay with HS 578T breast and 96.7% in the assay on NCI/ADR-RES ovarian.

Turning to `O=C(Nc1cccc(Cn2c(=O)[nH]c3ccc(Oc4ncccn4)cc3c2=O)c1)c1cccc(Cl)c1`, the growth is 71.7% in the assay with SK-MEL-2 melanoma; 46.3% in the assay with EKVX NSCLC; 80.1% with SN12C renal; 39.6% in the assay with UO-31 renal; 53.3% in the assay with TK-10 renal; 60% in the assay with ACHN renal. Besides, the growth in the assay on CAKI-1 renal is 52.4%; in the assay on A498 renal it was 45.3%; in the assay with CCRF-CEM leukemia, 47.1%; in the assay with MOLT-4 leukemia it was 15.4%; in the assay on SR leukemia it was 35.9%; in the assay with RPMI-8226 leukemia it was 35.1%. In addition, the growth is 58.4% in the assay with OVCAR-8 ovarian; 86.2% with OVCAR-5 ovarian; 30.5% in the assay with OVCAR-4 ovarian; 82.5% with SK-OV-3 ovarian; 62.4% with IGROV1 ovarian; 67.6% with OVCAR-3 ovarian. Besides, the growth in the assay on HS 578T breast is 73.7%; in the assay with NCI/ADR-RES ovarian it was 77.5%.
